Bioassay records: PubChem, Broad Institute
PAX8 inh HTS = lowers PAX8-driven luciferase in RMG-I cells; AID 652154; 360,000 tested, 1.2% active; RMG-I TPO-luciferase reporter, SteadyGlo, 24 h; inhibition, % at 12.6 µM;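 active means mean replicate inhibition at least 60% with every replicate also reaching 60%; inconclusive means only one of the two criteria is met; inactive means mean below 60% and not all replicates reaching 60%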;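 further: luciferase light reporting Pax8 driven TPO promoter activity; plate controls were median of neutral control wells for no effect and mitoxantrone controls for full effect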
Statin myotox sup = protects C2C12 myotubes from simvastatin toxicity; rescue of ATP level, % at 7.49 µM; 330,000 tested, 0.78% active; ATP luminescence, 48 h; scaled: DMSO 0, geranylgeraniol control 100;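 active means mean ATP rescue above about 67%, or every replicate alone reaching that limit, limit read from the data, passing the limit was not always enough; inconclusive means no clear call, values can overlap the other calls; inactive means mean under the limit and some replicate under it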;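 further: myotubes were challenged with 10 µM simvastatin during compound exposure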
EWS-Fli block = EWS/Fli transcriptional activity inhibition; A673 NR0B1-luciferase reporter, viability-normalised; inhibition, % at 12.6 µM; 350,000 tested, 0.67% active; AID 651661;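 active means mean inhibition of at least 50% after viability correction, with every replicate also passing that limit; inconclusive means mean reaches 50% but only one of two replicates passes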;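 further: firefly luciferase signal divided by Alamar Blue viability fluorescence both relative to DMSO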
miR-122 sensor = inhibitors of miR-122 in Huh7 cells; Huh7 miR-122 Renilla luciferase sensor, 48 h; neutral wells = 0, positive control = 100; activation (reporter increase), % at 12.5 µM; 340,000 tested, 0.3% active; AID 602342;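 active means mean replicate activation score at least 90 and every replicate individually at or above 90; inconclusive means only one of the two criteria met; inactive means neither criterion met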;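 further: higher luciferase means less miR-122 activity so hits act as miR-122 inhibitors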
Env fusion inh = blocks HIV Env-driven cell-cell fusion. HeLa-JRFL Env/CEM21 cell fusion, luciferase. inhibition, % at 12.3 µM. 360,000 tested, 1.1% active. AID 651610;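 active means mean replicate inhibition score of at least 50 and every replicate individually at or above 50; inconclusive means only one of the two criteria met; inactive means mean below 50 and not all replicates reaching 50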;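 further: 0% = plate neutral controls and 100% = maraviroc near 300 nM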
GSIS activator = primary screen for activators of insulin secretion dependent on glucose, INS-1E cells, GLuc reporter luminescence | 370,000 tested, 0.61% active | INS-1E GLuc reporter insulin secretion, 2-3 h | AID 743287 | activation, % at 16.6 µM;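 active means lowest replicate activation of at least 40%, so every replicate reaches that level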;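 further: 0% = median of neutral control wells and 100% = median of IBMX positive control wells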
Active calls of the source: *; ! = not active in a repeat; [ ] = another dose, or the depositor's remark. A selection: hits, their analogues and other compounds. The true share with any hit is near 3.1%.

For O=C(C[C@@H]1C[C@@H]2c3cc(NC(=O)Nc4ccc(F)cc4)ccc3O[C@@H]2[C@@H](CO)O1)NC1CCCCC1 the results were PAX8 inh HTS -7.1, Statin myotox sup -7.9, EWS-Fli block -3.5, miR-122 sensor -7.8[16.7 µM], Env fusion inh 6.6[16.7 µM] and GSIS activator -9.7.
For COc1ccc(C(=O)OCC(=O)N2CCN(C(=O)c3ccco3)CC2)cc1OC the results were PAX8 inh HTS 24.7, Statin myotox sup 88.2*, EWS-Fli block 0.8, miR-122 sensor -8.0 and GSIS activator 3.0.
Screening COc1ccc(NC(=O)N(C)C[C@@H]2Oc3c(NC(=O)c4ccncc4)cccc3C(=O)N([C@@H](C)CO)C[C@H]2C)cc1 returned PAX8 inh HTS -41.1, Statin myotox sup -35.5, EWS-Fli block -7.0, miR-122 sensor -7.1[16.7 µM], Env fusion inh 37.5[16.7 µM] and GSIS activator -6.1.
CNC(=O)C[C@@H]1CC[C@H]2[C@@H](COC[C@H](O)CN2Cc2ccncc2)O1 was read as PAX8 inh HTS 0.0, Statin myotox sup -4.1, EWS-Fli block -8.1, miR-122 sensor 0.5[16.7 µM] and GSIS activator 2.5.
For COc1ccc(OC)c(N2CC(O)=C(c3nc4ccccc4s3)C2=N)c1 the results were Statin myotox sup -24.5, miR-122 sensor 8.9 and Env fusion inh -85.8.
Screening C[C@H]1CCCCO[C@H](CN(C)C(=O)NC2CCCCC2)[C@@H](C)CN([C@@H](C)CO)C(=O)c2cc(NC(=O)Nc3ccccc3)ccc2O1 returned PAX8 inh HTS 28.6, EWS-Fli block 16.0, miR-122 sensor -5.9[16.7 µM], Env fusion inh 56.1*[16.7 µM] and GSIS activator 2.4.
O=C(NC1CCCCCCC1)C1CCN(c2nc3ccccc3o2)CC1 was read as Statin myotox sup -10.9, miR-122 sensor 0.1 and Env fusion inh 75.2*.
Screening COc1ccc(S(=O)(=O)NNC(=O)c2ccccc2-n2cccc2)cc1 returned PAX8 inh HTS 4.4, Statin myotox sup 112.0*, EWS-Fli block -2.0, miR-122 sensor 3.6, Env fusion inh 9.0 and GSIS activator -15.5.
Screening C[C@@H]1CN([C@H](C)CO)C(=O)c2cc(NC(=O)Nc3ccc(F)cc3)ccc2O[C@@H](C)CCCCO[C@H]1CN(C)S(=O)(=O)c1cccs1 returned PAX8 inh HTS 68.5*!, Statin myotox sup 141.4*!, EWS-Fli block 30.7, miR-122 sensor -4.6, Env fusion inh 17.1 and GSIS activator -10.0.
`COc1ccc(NC(=O)N2CCCCN3[C@H](CO)[C@H](c4ccc(C#Cc5ccccc5)cc4)[C@H]3C2)cc1` gave PAX8 inh HTS 82.0*, EWS-Fli block 2.7 and miR-122 sensor -4.6[16.7 µM].
`C[C@@H]1CN([C@@H](C)CO)S(=O)(=O)c2ccc(-c3ccccc3)cc2O[C@H]1CN(C)S(=O)(=O)c1ccccc1F` gave PAX8 inh HTS 63.4*, Statin myotox sup -113.7, EWS-Fli block 10.4, miR-122 sensor -2.7[16.7 µM], Env fusion inh 34.2[16.7 µM] and GSIS activator 2.4.
CCC(C(=O)NC(C)(C)C)n1c(-c2ccc(C)cc2)nc2ccccc21 (stereo not drawn) was read as PAX8 inh HTS -15.5, EWS-Fli block -6.9, Env fusion inh -6.2 and GSIS activator -20.6.
CCCC(=O)Nc1ccc2c(c1)C(=O)N(C)[C@H]1CC[C@H](CC(=O)NC3CCCC3)O[C@@H]1CO2 was read as PAX8 inh HTS -12.5, Statin myotox sup 0.0, EWS-Fli block 5.8, miR-122 sensor 25.0[16.7 µM], Env fusion inh 9.6[16.7 µM] and GSIS activator 18.5.
For Cc1[nH]c2ccccc2c1/C=C/C(=O)c1ccccc1 the results were PAX8 inh HTS -8.9, miR-122 sensor 12.9, Env fusion inh inactive and GSIS activator -18.6.
`C[C@H](CO)N1C[C@H](C)[C@H](CN(C)S(C)(=O)=O)Oc2cc(C#CCN(C)C)ccc2S1(=O)=O` gave Statin myotox sup 4.2, EWS-Fli block 0.4, miR-122 sensor 11.0[16.7 µM], Env fusion inh 9.0[16.7 µM] and GSIS activator 2.1.
COc1cc(NC(=O)c2ccccc2Cl)c2ncccc2c1 was read as PAX8 inh HTS 26.6, Statin myotox sup -20.1, EWS-Fli block 57.6*, miR-122 sensor 13.4, Env fusion inh -26.4 and GSIS activator 21.1.
For COc1cc(SC)ccc1C(=O)Nc1ccncc1 the results were PAX8 inh HTS -44.4, EWS-Fli block -30.5, Env fusion inh 4.6 and GSIS activator 5.8.
Screening C[C@@H]1CN([C@@H](C)CO)C(=O)Cc2cc(NC(=O)Nc3ccc(C(F)(F)F)cc3)ccc2O[C@H]1CN(C)C(=O)Nc1ccc(C(F)(F)F)cc1 returned PAX8 inh HTS 78.3*, Statin myotox sup 6.4, EWS-Fli block 1.2, miR-122 sensor 10.2[16.7 µM], Env fusion inh 37.0[16.7 µM] and GSIS activator -10.4.
COc1ccccc1CNC(=O)C[C@@H]1C[C@@H]2c3cc(NC(=O)c4ccc5c(c4)OCO5)ccc3O[C@@H]2[C@@H](CO)O1 was read as PAX8 inh HTS -6.6, Statin myotox sup 12.9, EWS-Fli block -7.5, miR-122 sensor -1.9[16.7 µM], Env fusion inh -4.1[16.7 µM] and GSIS activator 3.1.
`COC(=O)C[C@@H]1C=C[C@H](NS(=O)(=O)c2ccccc2F)[C@@H](CO)O1` gave PAX8 inh HTS 1.1, Statin myotox sup 0.3, EWS-Fli block 2.2, miR-122 sensor 4.2[16.7 µM], Env fusion inh -0.8[16.7 µM] and GSIS activator 12.3.
`C[C@@H](Oc1ccccc1)c1nnn(Cc2ccccc2)c1-c1c([C@@H](C)Oc2ccccc2)nnn1Cc1ccccc1` gave PAX8 inh HTS 27.3, EWS-Fli block -8.7 and Env fusion inh 73.1*.
Screening O=C(C[C@@H]1C=C[C@H](NC(=O)C2CCC2)[C@H](CO)O1)NC1CCC1 returned PAX8 inh HTS -5.0, Statin myotox sup 0.2, EWS-Fli block -2.5, miR-122 sensor 3.5[16.7 µM], Env fusion inh 6.3[16.7 µM] and GSIS activator -2.7.
For CCOC(=O)CSc1nc(=O)n2cccc(C)c2n1 the results were PAX8 inh HTS 22.2, EWS-Fli block -0.9, miR-122 sensor -3.3, Env fusion inh 4.7 and GSIS activator 20.2.
`Cc1ccccc1-n1c(=O)c2ccccc2n2cnnc12` gave Statin myotox sup -22.1, miR-122 sensor -18.8 and Env fusion inh 83.2*.
For Cc1ccc(C(C(=O)NC2CCCC2)N(C(=O)CNC(=O)c2cccs2)c2cccnc2)o1 (stereo not drawn) the results were PAX8 inh HTS 12.0, Statin myotox sup -2.1, miR-122 sensor 7.2, Env fusion inh -44.0 and GSIS activator 3.7.
For Cc1ccc2nc(-c3ccc(SCC(=O)Nc4nnc(C)s4)nc3)[nH]c2c1 the results were GSIS activator 459.1*.
Screening COCC(=O)Nc1ccc2c(c1)[C@@H]1C[C@H](CC(=O)NCc3ccncc3)O[C@@H](CO)[C@@H]1O2 returned Statin myotox sup -5.1, EWS-Fli block -3.2, miR-122 sensor -3.1[16.7 µM] and GSIS activator -2.4.
Screening O=[N+]([O-])c1ccc(N/N=C/c2cccc(O)c2O)cc1 returned PAX8 inh HTS -31.1, Statin myotox sup 92.1*, EWS-Fli block -36.2, Env fusion inh -35.8 and GSIS activator -11.0.
